This is an account of results in publication PMC7819943, “Rice protein-binding microarrays: a tool to detect cis-acting elements near promoter regions in rice”.

Whole data set: some 39,000 sequences, median “fluorescence intensity (a.u.)” near 4,300, cut for the highest 2% near 39,000. For the sample, the highest values were picked, then their nearest neighbours and some sequences at random.

The assay addresses T1, OsSMF1 (Oryza sativa, UniProt Q6ZLB0 1-436).
T1 sequence: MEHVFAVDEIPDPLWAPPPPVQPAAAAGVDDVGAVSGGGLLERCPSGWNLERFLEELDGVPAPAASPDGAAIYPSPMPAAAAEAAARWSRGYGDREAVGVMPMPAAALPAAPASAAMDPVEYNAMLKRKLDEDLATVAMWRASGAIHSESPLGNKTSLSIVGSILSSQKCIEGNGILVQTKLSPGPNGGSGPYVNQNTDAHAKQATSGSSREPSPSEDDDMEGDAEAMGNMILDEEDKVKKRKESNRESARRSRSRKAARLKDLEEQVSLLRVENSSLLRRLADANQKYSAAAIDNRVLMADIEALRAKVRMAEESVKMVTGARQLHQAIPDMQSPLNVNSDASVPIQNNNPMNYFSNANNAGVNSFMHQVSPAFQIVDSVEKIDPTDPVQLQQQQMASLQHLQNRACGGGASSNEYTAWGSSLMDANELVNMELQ
Put plainly: protein-binding microarray (RPBM); PBS, 2% BSA, 51.3 ng/ul salmon testes DNA, 50 uM zinc acetate, 200 nM TF, 25 C, 1 h; high values mean tight binding. The settings on record: protein: recombinant; tags: N-terminal polyhistidine and DsRed monomer fusion (pET32a); chain copies: 2; label: CyDye5-dUTP incorporated in the synthesized complementary strand; 3' TTTTT single-stranded linker to array surface; dsDNA, one strand shown. Summed up: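 The binding signal is fluorescence intensity per array feature (arbitrary units). Readings came from an Axon 4000B scanner after a washed, 2% BSA-blocked, double-stranded custom Agilent array had been incubated for 1 h at 25 °C with 200 nM protein and 50 µM zinc acetate. The protein was a Ni–NTA-purified transcription factor fused N-terminally to polyhistidine and DsRed, expressed in E. coli BL21-CodonPlus.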
For the sequence “TTAAATGCACCCCTACTCAACCCCTCAATCGACGTGTTGGCGGAGTCACCTAGTGCAG”, the binding signal is 4180 fluorescence intensity (a.u.).
For the sequence “ACGGGCACGACGACCGTCGTGCTCACGGCCGCCGACGTCGCGGAGTCACCTAGTGCAG”, the binding signal is 4140 fluorescence intensity (a.u.).
In the case of “CCGCCGCAGCCGCAGCCGGCCAAGCTGGGCGTCGGCGACACGGAGTCACCTAGTGCAG” it was 39700 fluorescence intensity (a.u.); in that of “TCAGATAGCCACCATGACATGTATCAGTACATGCAGTGATCGGAGTCACCTAGTGCAG”, 4480 fluorescence intensity (a.u.).
With “CACGTGTTTTCTCGATGTCCACGTGGTGATGTGGAATTGTCGGAGTCACCTAGTGCAG” the figure was 14800 fluorescence intensity (a.u.); with “CATAGATCTTTTGACTAGGTTTTCGTTCCACGTGGCATCACGGAGTCACCTAGTGCAG”, 12900 fluorescence intensity (a.u.); with “TATCCAGGCGCACGACACTTGACAACTCTGTACTACGTAGCGGAGTCACCTAGTGCAG”, 38900 fluorescence intensity (a.u.).
Take “ATTATGTAATGCCTGTTGATGTCAGACCACTCCAAATGCTCGGAGTCACCTAGTGCAG”: the binding signal was 3480 fluorescence intensity (a.u.).
Turning to “TTATGGACTGATATGGGCCGTTGGATTGGTTTCGGTTTTGCGGAGTCACCTAGTGCAG”, the binding signal is 5480 fluorescence intensity (a.u.).
In the case of “GACATGTAGGACCCACGTGAGTCAATGACACGTGGGTCAGCGGAGTCACCTAGTGCAG” it was 23800 fluorescence intensity (a.u.).
In the case of “CCGGATATGTTCTCGTAGTTTATATACGTTCATGATGACACGGAGTCACCTAGTGCAG” it was 3450 fluorescence intensity (a.u.); in that of “CACCACCCTAAATGGAATAAGAAAATTCTTATTTGTGAATCGGAGTCACCTAGTGCAG”, 3440 fluorescence intensity (a.u.); in that of “ACCGCCATGTAGGTGCCACGTCATCGCCACGTGGAACGAACGGAGTCACCTAGTGCAG”, 32700 fluorescence intensity (a.u.).
Turning to “GCTAGCTATTGTTGATTTGTCGTGTTGTAATATATACACTCGGAGTCACCTAGTGCAG”, the binding signal is 4680 fluorescence intensity (a.u.).
In the case of “CGCAGCACGCACGCACGCAGACACGCCCACGCGTTGCGGCCGGAGTCACCTAGTGCAG”, the binding signal was 3550 fluorescence intensity (a.u.).
“TCACGCGTAGCTTCGCCGCTACGTGGCCTCGCGCACGTTACGGAGTCACCTAGTGCAG”: the binding signal is 5500 fluorescence intensity (a.u.).
In the case of “CGCATCGCATCTATGACTGGAGAGTGTATCTTTGCTTGCACGGAGTCACCTAGTGCAG” it was 3180 fluorescence intensity (a.u.).
With “GTTTGAATAGGTCTTTCGTCCCACGTGGCATTGACGTGGCCGGAGTCACCTAGTGCAG” the figure was 45700 fluorescence intensity (a.u.).
As for “CCGCGGCCACCTGGCCTACCTCGCCTCTCCCGTGGGCCCCCGGAGTCACCTAGTGCAG”, the binding signal was 3240 fluorescence intensity (a.u.).
With “GGCCCCACATGTCATCTCCTCCCTTTCTTCTTCCTCCCCTCGGAGTCACCTAGTGCAG” the figure was 4040 fluorescence intensity (a.u.); with “AAAGTTTTGCATGCCGCTGTCGAAGTCGGCTTCCGCGTAGCGGAGTCACCTAGTGCAG”, 32300 fluorescence intensity (a.u.); with “TATACAAGTCAGCTGCTGCTCGATCTTGTCATGAGAGCCCCGGAGTCACCTAGTGCAG”, 5140 fluorescence intensity (a.u.).
Consider “TTGGAAGTTTATGTGTGTAGAAAAGTTTTGATGTAATGAACGGAGTCACCTAGTGCAG”, for which the binding signal is 44400 fluorescence intensity (a.u.).
In the case of “AATGAGATACTTAGACTTGTGAGGCCCGACGTGTCCAATCCGGAGTCACCTAGTGCAG” it was 4470 fluorescence intensity (a.u.); in that of “TGGAAAGAATACAGTATGATATGGTCTTATTTTGTCTGCCCGGAGTCACCTAGTGCAG”, 41200 fluorescence intensity (a.u.).
In the case of “ATCATCTAGTTAAGACTGTTTGTATGCAACTATGCATGTACGGAGTCACCTAGTGCAG” it was 31400 fluorescence intensity (a.u.).
In the case of “TCTCGCTTAATGTTTTCTTTACACATACGATGCTTTAGATCGGAGTCACCTAGTGCAG” it was 3790 fluorescence intensity (a.u.); in that of “TTGCAGCAGAATACTTACCACGACAGAATTTGAGGATCTACGGAGTCACCTAGTGCAG”, 29500 fluorescence intensity (a.u.).
Regarding “CTATATATGTGACGCTGACGTTCCTCATCTCCCAAGCTGCCGGAGTCACCTAGTGCAG”, the binding signal is 7040 fluorescence intensity (a.u.).
For “AGAAGACGATCTCCTGAGACAAATTGCCAAAATTAAAGAACGGAGTCACCTAGTGCAG”, the binding signal was 4830 fluorescence intensity (a.u.).
In the case of “AGAAGACAACAGTGAGGAACTGAGGACACGTGTACTTGGACGGAGTCACCTAGTGCAG” it was 12600 fluorescence intensity (a.u.); in that of “AATTACAGATTCCGTCAGAAAACTGTGAGACAGATTTATTCGGAGTCACCTAGTGCAG”, 3290 fluorescence intensity (a.u.); in that of “TTTCAGAGTTTGAAGTTGGAAATCAACCTTGTTGTTCTCTCGGAGTCACCTAGTGCAG”, 63100 fluorescence intensity (a.u.).
With “TTAAAACTCAATTAATCACACGTTATTACCACCTCGTTTTCGGAGTCACCTAGTGCAG” the figure was 3210 fluorescence intensity (a.u.); with “AGTAACCGACTCCTTTCCAACGTGTTCCCCACGAAGCCGGCGGAGTCACCTAGTGCAG”, 4560 fluorescence intensity (a.u.).
In the case of “CTTTGGCTTTTAGCCATAGACTTTGATCCATGAGTTAGAACGGAGTCACCTAGTGCAG” it was 40900 fluorescence intensity (a.u.).
“TGGGAGTGCGTGGTGTGCGTGGCGTCGGTTCTTGCGGAGGCGGAGTCACCTAGTGCAG”: the binding signal is 5410 fluorescence intensity (a.u.).
With “GCGTGGTGCTGGTCTCCAAGGATCCCGACAACATCCGCGACGGAGTCACCTAGTGCAG” the figure was 5380 fluorescence intensity (a.u.).
Turning to “ATGGTTAGCATTAATCACTAATCACGTCATCATTAGTGCTCGGAGTCACCTAGTGCAG”, the binding signal is 4040 fluorescence intensity (a.u.).
For “TATGCGTGGGTCACTGGGCCCACACGTCATCCTCACGTGGCGGAGTCACCTAGTGCAG”, the binding signal is 49000 fluorescence intensity (a.u.).
Consider “AGAACCTTCCGCGCTTCCGTGCTCCCCACCGCCACCTCGCCGGAGTCACCTAGTGCAG”, for which the binding signal was 3430 fluorescence intensity (a.u.).
Regarding “CTCACTCGCTTGCGCTTCACCTCGCGGCATCGACTTCCTACGGAGTCACCTAGTGCAG”, the binding signal is 3630 fluorescence intensity (a.u.).
In the case of “GAATTACAAGGATGGTAAGGTTTGGTCTTTCAAAGTCTTACGGAGTCACCTAGTGCAG” it was 40100 fluorescence intensity (a.u.); in that of “GGTGTGAGTGTGATGTTGCTCGTGTAATGATGCGTGTGCGCGGAGTCACCTAGTGCAG”, 5000 fluorescence intensity (a.u.); in that of “ACACTGTTCACCATGATCCACGTATATATGTGACGAAAATCGGAGTCACCTAGTGCAG”, 4560 fluorescence intensity (a.u.).
In the case of “GATGGCGGTTTTGCTGATGTGGCGTTGACGTGCCGACCCGCGGAGTCACCTAGTGCAG” it was 13200 fluorescence intensity (a.u.).
On to “GAAACAAACACATCAGATGACGTTTGTTGAAATGCCTAACCGGAGTCACCTAGTGCAG”, for which the binding signal is 5000 fluorescence intensity (a.u.).
With “TAGCAGCCAATTAGTCCACTTAATCACCCATGGATCGCGACGGAGTCACCTAGTGCAG” the figure was 3490 fluorescence intensity (a.u.); with “CGAGCCCACTCGAGGTGACTCACCTTGTTCCTCCACCAGTCGGAGTCACCTAGTGCAG”, 18500 fluorescence intensity (a.u.); with “ACGCCTCATCTCCAGTCCACGGCTCAACGTCCACGCACACCGGAGTCACCTAGTGCAG”, 3490 fluorescence intensity (a.u.).
Consider “ATACCGCGACAATGACATCTGAGTCAATGACTCGTGATAACGGAGTCACCTAGTGCAG”, for which the binding signal is 4510 fluorescence intensity (a.u.).
With “TGAAATACTTACAAGTCGATCGAACAACACCTGTCATCATCGGAGTCACCTAGTGCAG” the figure was 4160 fluorescence intensity (a.u.); with “GGGCCCCTCCCAAATCTCCCATGGTTCCATCCATCCCCATCGGAGTCACCTAGTGCAG”, 3890 fluorescence intensity (a.u.); with “ATTTTCATGCTTAGATGTAGTAACTACACCAACATTACATCGGAGTCACCTAGTGCAG”, 3310 fluorescence intensity (a.u.).
